From PubChem
NS1 function inh – qHTS Assay for Inhibitors of Influenza NS1 Protein Function | 270,000 tested, 0.4% active | Potency, µM (doses to about 46.1 µM), without a hit: at the highest dose activity, positive = more growth | AID 2326, 2010; calls by dose curve; further: potency means the concentration at half of the fitted maximal effect; actives are rising curves; nearly all actives have a fitted effect of over 50% in size
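Recovery from NS1-induced slow growth read by OD600 in budding yeast switched to galactose assay medium (pH 6.0, -URA) at 1:100 dilution. Compound 23 nl per well; the matching strain lacking NS1 serves as control.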
Shiga inhibitor – A qHTS for Small Molecule Inhibitors of Shiga Toxin; Vero cells, Shiga toxin protein synthesis inhibition reporter; inhibition, % at 38.7 µM; 290,000 tested, 9.2% active; AID 2315, 2010; in the data active means inhibition mostly above about 28%, no sharp cut-off; inactive means mostly below about 43%; further: 0% is about no effect
Pf growth 96h – Primary qHTS for delayed death inhibitors of the malarial parasite plastid, 96 hour incubation; 320,000 tested, 6.9% active; P. falciparum luciferase reporter growth, 96 h; AID 504834, 2011; Potency, µM (titrated, usually from 28.7 µM), for the others: at the highest dose activity change, negative = inhibition, most hits filed as inhibitors; further: potency means the concentration at half of the fitted maximal effect; on the % scale 0 is the no-effect control and ±100 the full control effect
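96 h incubation, 37 C, 5% CO2, of luciferase-reporter P. falciparum-infected RBCs (2% hematocrit, 0.05% parasitemia final) with test compounds; endpoint luminescence.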
Pf growth 48h – Primary qHTS for delayed death inhibitors of the malarial parasite plastid, 48 hour incubation; P. falciparum luciferase growth in erythrocytes, 48 h; Potency, µM (doses to about 28.7 µM), inactives show top-dose activity change, negative = inhibition, most hits filed as inhibitors; 310,000 tested, 5.9% active; further: potency means the concentration at half of the fitted maximal effect; on the % scale 0 is the no-effect control and ±100 the full control effect
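In quantitative HTS format, infected erythrocytes bearing luciferase-reporter parasites were treated for a single generation at 37 C. Luminescence after adding detection reagent served as the growth measure.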
CHX counter – Cycloheximide Counterscreen for Small Molecule Inhibitors of Shiga Toxin. cell reporter, cycloheximide protein synthesis inhibition counterscreen. max response, %. 300,000 tested, 12% active; in the data active means max response mostly above about 13%, no sharp cut-off; inactive means mostly below about 14%; further: read at 38.3 µM for the half of the compounds with a filed dose; 0% is about no effect
The depositor's hits bear a star; ? = inconclusive; nt = not tested or not shown; + = active, no number; [ ] = another dose, or the depositor's remark. Only some compounds are listed: those with a hit (about 21% of all), similar ones and a draw of the others. Unless noted, the call rests on the fitted dose curve; in most records, active means well fitted inhibition curve with a large enough effect; inconclusive means small, poorly fitted or top-dose-only effect, or another doubt; inactive means no such curve, though single readings can be large or run the other way.

SMILES	NS1 function inh	Shiga inhibitor	Pf growth 96h	Pf growth 48h	CHX counter
CC(=O)CSc1ccc(-c2nc3cc(C)c(C)cc3[nH]2)cn1	2%	2	34%	-3%	-2
Cc1ccnc(NC(=O)CCNC(=O)c2ccc(Cl)cc2)c1	-6%	-14	?	-8%	-1
CCOc1ccc(NC(=O)C2CCC(CNc3c(N4CCCCC4)c(=O)c3=O)CC2)cc1 (centres undefined)	-6%	-10	5.9µM*	6.6µM*	1
Nc1oc2ccc(F)cc2c(=O)c1C=O	6%	6	32%	12%	8
Cc1ccc(C=C2C(=O)c3ccccc3C2=O)o1	-5%	59	?	?	37*
COc1cccc(CNc2nc3nc(C)cc(C)n3n2)c1	-2%	66	nt	29%	11*
Cc1ccc(N/N=C/c2cccnc2)cc1	-23%	84*	?	?	53*
Cc1ccc(C(C)C)c(OCC(=O)N/N=C/c2cccn2C)c1	-11%	-28	-4%	?	-2
CC1CCN(c2ccc(C(=O)Nc3ccc4c(c3)OCO4)cc2[N+](=O)[O-])CC1	6%	16	?	?	8
Cc1ccc(C)n1-c1ccc(-c2nnc3n2CCCCC3)s1	0%	15	?	?	3
Cc1nc2ccc(C(=O)Nc3ccc4nc[nH]c4c3)cc2[nH]1	4%	-8	-10%	26%	5
Nc1ccc(Oc2cccc(Oc3ccc(N)cc3)c2)cc1	nt	-21	-30%	7%	-17
Cc1ccc(NC(=O)CSc2ncnc3ccccc23)cc1S(=O)(=O)N1CCOCC1	2%	-8	?	12µM*	-3
Cc1c(-c2ccccc2)[nH]n2c(=O)c3c(nc12)CCCC3	-26%	44*	?	?	29*
O=C(CNC(=O)c1ccc(Br)o1)Nc1ccc(N2CCCCCC2)cc1	nt	nt	10µM*	39%	nt
c1csc(-c2nc3ccccc3s2)c1	-2%	96*	110%	108%	56*
CC(=O)Nc1ccc(NC(=O)C(C)OC(=O)C2(c3ccc(F)cc3)CCCC2)cc1 (centres undefined)	nt	-3	?	?	-7
COc1ccc(OC2C(=O)N(Cc3ccc(F)cc3)C2c2ccc(OC)c(OC)c2)cc1 (centres undefined)	-2%	-6	?	?	-3
COc1cccc(C2CC(=O)N3CN(c4cccc(Cl)c4C)CSC3=C2C#N)c1OC (centres undefined)	-34%	-15	0.93µM*	nt	-7
COc1ccc(C2C=C(c3ccc(Br)s3)Nc3ncnn32)cc1OC (centres undefined)	8%	-2	-3%	?	-3
COC(=O)c1sc(N)c(C(=O)OC)c1COC(=O)CCNS(=O)(=O)c1ccc(C)cc1	-5%	-7	10µM*	?	1
CCC(C)NC(=O)c1ccccc1NC(=O)C1COc2ccccc2O1 (centres undefined)	6%	-3	?	1.2µM*	1
COc1ccc(S(=O)(=O)N2CCC(C(=O)NC3CC3)CC2)cc1C	9%	-2	3.3µM*	?	8
CCOc1c(Nc2ccc(C(C)C)cc2)c(=O)c1=O	-32%	35	26%	-13%	12
Cc1ccc(C(C(=O)NC2CCCC2)N(Cc2ccco2)C(=O)CCC(=O)Nc2cc(C)on2)cc1 (centres undefined)	-8%[9.22 µM]	7	13µM*	?	-3
SMILES	NS1 function inh	Shiga inhibitor	Pf growth 96h	Pf growth 48h	CHX counter
CCOC(=O)CSc1nc(-c2ccccn2)ncc1OC	nt	-7	?	0%	-2
Cc1cc(NC(=O)CCl)on1	nt	11	?	10µM*	1
Cc1cc(/C=C2\SC(N)=NC2=O)c(C)n1-c1ccccc1	8%	45	7%	15%	36*
COc1cc(C(=O)Oc2cccc(Nc3ncnc4ccccc34)c2)cc(OC)c1OC	-2%	16	0%	?	8
C/C(=N\NC(=O)c1ccccc1F)c1cccc(NC(=O)c2ccc(C)cc2)c1	-3%	58*	5.2µM*	69%	34*
Cc1ccccc1C(=O)Nc1cccc(-c2ccc(N3CCOCC3)nn2)c1	nt	nt	52%	68%	nt
COc1cc(C)nc(NCc2ccccc2)n1	3%	8	?	3%	9
Cc1ccn2c(-c3csc(NCc4ccco4)n3)c(C)nc2c1	-14%	55	-5%	12µM*	2
CS(=O)(=O)N1N=C(c2cccs2)CC1c1ccc(F)cc1 (centres undefined)	8%	51	-13%	21%	33*
Cc1[nH]c(=O)[nH]c(=O)c1S(=O)(=O)Nc1ccc(Br)cc1F	-1%	-6	-16%	14%	-2
CCn1c(=O)c2cc(C(=O)N(C)c3ccccc3F)sc2c2ccccc21	5%	-14	?	?	-2
O=C(CN1CCN(c2ccccn2)CC1)Nc1ccc(F)cc1F	0%	50*	15%	21%	20*
COc1ccc(S(=O)(=O)N(C)C)cc1NCC(=O)Nc1ccc(Br)c(C)c1	nt	-15	?	10µM*	2
Cc1nc2cc(Cl)c(Cl)cc2nc1C	-15%	+	nt	65%	48*
CC(C)Cn1c(-c2cc([N+](=O)[O-])ccc2Cl)nc2c1c(=O)[nH]c(=O)n2Cc1ccccc1	-11%	-1	2.6µM*	5.2µM*	4
CCNc1nc2c(c(=O)n(C)c(=O)n2C)n1CCCc1ccccc1	3%	-6	-7%	6%	-1
C[S@@](=O)CCCCN=C=S	nt	-12	nt	nt	57*
CC(c1ccccc1C(O)(c1ccccc1)c1ccccc1)N(C)C (centres undefined)	-12%	-9	?	?	-3
CCS(=O)(=O)N1CCC(C(=O)NCCc2ccccc2)CC1	-6%	-13	1.5µM*	27%	-4
COc1ccccc1C(=O)NCCC(=O)Nc1cccc(S(=O)(=O)N2CCCC2)c1	nt	nt	?	3.3µM*	nt
COc1ccc(N2C(=NC(=O)CC3CCCCC3)SC3CS(=O)(=O)CC32)cc1 (centres undefined)	8%	25	16%	-2%	9
CCNc1nc(NCc2ccccc2)nc(Oc2ccc(=O)[nH]n2)n1	-1%	3	-20%	1µM*	0
C#Cc1ccc([C@@H]2C=C(C(=O)N3CCN(Cc4ccccc4)CC3)O[C@H](OCCCCO)C2)cc1	-6%	8	?	?	-2
NC1=NC(=Nc2ccccc2)c2ccccc21	-39%	40	?	10%	0
COc1ccc(C(=O)C[n+]2ccc3c(c2)nc(-c2ccccc2)n3C)cc1	12%	-10	33%	2.3µM*	-2
